The supplement of paper PMC10849652
The full data set covers some 7,900 targets. This sample favours those with a hit. About 0.6% of all pairs of compound and target were hits. A number with no mark means an inactive call.

Assays:
Assay in all cases: log2 fold change, soluble protein after heating vs DMSO (PISA); higher = thermal stabilisation; K562 cells, 10 uM, 30 min; active = over 0.2 and 3.5 SD of the protein, either way, in both replicates (recomputed)
[1] = compound: C1=CC=C(C=C1)[C@H](COC2=CC3=C(C=C2)NC(=O)N3)NC(=O)C4=CC=CN(C4=O)CC5=CC(=C(C=C5)F)F
How it was run: (§1)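 Soluble protein was defined as the supernatant after 21,000xg for 90 min. It came from K562 cells at 2×10^6 cells/mL given 10 μM compound for 30 min, heated in aliquots for 3 min across 48°C-58°C, pooled, and extracted in PBS with 0.5% NP-40 at 4°C, and was quantified by TMTpro 16plex LC-MS/MS with equalised channel sums. Thermal stability against control samples, from duplicates, is reported as log2 fold change.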

[2] = compound: CC1=C(SC2=C1C(=N[C@H](C3=NN=C(N32)C)CC(=O)N)C4=CC=C(C=C4)Cl)C
How it was run: as §1

[3] = compound: CC1=C2C(=CC=C1)N=C(N(C2=O)C3=CC=CC=C3C)CN4C=NC5=C(N=CN=C54)N
How it was run: as §1

[4] = compound: Cc1sc2c(c1C)C(c1ccc(Cl)cc1)=N[C@@H](CC(=O)OC(C)(C)C)c1nnc(C)n1-2
How it was run: as §1

[5] = compound: c1ccc([C@@H]2C[C@H]2NC2CCNCC2)cc1
How it was run: as §1

Sequence of UniProt P14854 (P14854 whole entry, looked up): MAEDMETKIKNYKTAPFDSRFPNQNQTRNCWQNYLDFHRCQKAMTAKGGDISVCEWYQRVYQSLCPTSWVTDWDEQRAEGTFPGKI
Sequence of UniProt Q8N1G2 (Q8N1G2 whole entry, looked up): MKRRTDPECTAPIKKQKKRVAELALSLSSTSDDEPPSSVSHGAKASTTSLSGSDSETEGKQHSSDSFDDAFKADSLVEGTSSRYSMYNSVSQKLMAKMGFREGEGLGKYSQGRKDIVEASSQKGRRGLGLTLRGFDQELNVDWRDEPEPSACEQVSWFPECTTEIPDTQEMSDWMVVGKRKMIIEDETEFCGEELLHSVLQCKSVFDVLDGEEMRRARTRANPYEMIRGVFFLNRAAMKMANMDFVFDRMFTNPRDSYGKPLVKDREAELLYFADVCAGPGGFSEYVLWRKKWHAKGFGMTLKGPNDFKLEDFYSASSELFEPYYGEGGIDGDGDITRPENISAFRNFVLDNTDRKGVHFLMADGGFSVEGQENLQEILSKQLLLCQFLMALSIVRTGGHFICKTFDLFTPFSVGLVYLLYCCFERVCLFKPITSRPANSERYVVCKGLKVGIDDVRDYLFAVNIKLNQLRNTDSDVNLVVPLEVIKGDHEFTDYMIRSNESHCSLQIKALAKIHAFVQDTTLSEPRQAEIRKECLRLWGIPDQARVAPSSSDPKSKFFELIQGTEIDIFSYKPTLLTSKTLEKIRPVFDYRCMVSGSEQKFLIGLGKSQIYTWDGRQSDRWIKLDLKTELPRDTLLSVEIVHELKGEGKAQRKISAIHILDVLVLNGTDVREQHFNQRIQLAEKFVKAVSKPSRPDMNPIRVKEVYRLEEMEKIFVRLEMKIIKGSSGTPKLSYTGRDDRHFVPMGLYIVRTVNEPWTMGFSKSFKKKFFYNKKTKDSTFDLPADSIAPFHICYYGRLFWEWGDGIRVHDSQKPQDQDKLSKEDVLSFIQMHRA
Sequence of UniProt O95273 (O95273 whole entry, looked up): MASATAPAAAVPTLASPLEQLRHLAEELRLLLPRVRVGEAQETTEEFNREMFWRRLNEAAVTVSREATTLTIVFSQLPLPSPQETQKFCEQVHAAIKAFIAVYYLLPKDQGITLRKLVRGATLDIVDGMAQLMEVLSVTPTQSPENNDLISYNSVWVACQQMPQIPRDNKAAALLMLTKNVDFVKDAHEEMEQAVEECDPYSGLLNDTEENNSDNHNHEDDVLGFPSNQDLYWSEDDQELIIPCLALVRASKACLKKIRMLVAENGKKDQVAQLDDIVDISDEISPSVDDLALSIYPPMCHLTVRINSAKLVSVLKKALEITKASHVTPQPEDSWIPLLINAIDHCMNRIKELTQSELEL
Sequence of UniProt Q5RI15 (Q5RI15 whole entry, looked up): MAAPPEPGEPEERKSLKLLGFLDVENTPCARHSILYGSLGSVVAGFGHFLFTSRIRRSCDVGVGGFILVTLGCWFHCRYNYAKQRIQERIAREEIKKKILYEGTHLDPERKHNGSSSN
Sequence of UniProt P86791 (P86791 whole entry, looked up): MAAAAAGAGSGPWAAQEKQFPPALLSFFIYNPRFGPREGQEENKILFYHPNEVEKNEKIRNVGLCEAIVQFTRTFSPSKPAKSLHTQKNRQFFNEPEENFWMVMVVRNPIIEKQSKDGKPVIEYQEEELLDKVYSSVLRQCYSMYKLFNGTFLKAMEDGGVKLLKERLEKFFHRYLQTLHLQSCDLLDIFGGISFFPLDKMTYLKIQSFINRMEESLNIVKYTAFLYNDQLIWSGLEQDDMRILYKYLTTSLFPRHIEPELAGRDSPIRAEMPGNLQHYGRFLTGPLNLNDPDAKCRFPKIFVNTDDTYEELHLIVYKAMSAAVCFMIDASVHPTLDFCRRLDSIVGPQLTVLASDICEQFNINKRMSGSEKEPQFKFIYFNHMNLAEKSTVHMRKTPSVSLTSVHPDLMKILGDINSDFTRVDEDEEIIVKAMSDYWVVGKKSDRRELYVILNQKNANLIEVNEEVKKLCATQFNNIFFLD
Sequence of UniProt Q99653 (Q99653 whole entry, looked up): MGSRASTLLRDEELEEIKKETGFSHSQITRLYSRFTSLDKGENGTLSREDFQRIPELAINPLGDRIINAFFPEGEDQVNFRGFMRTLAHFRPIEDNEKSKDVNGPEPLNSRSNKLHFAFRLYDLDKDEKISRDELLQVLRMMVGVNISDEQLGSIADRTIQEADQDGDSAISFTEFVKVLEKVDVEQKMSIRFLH
Sequence of UniProt Q5T6V5 (Q5T6V5 whole entry, looked up): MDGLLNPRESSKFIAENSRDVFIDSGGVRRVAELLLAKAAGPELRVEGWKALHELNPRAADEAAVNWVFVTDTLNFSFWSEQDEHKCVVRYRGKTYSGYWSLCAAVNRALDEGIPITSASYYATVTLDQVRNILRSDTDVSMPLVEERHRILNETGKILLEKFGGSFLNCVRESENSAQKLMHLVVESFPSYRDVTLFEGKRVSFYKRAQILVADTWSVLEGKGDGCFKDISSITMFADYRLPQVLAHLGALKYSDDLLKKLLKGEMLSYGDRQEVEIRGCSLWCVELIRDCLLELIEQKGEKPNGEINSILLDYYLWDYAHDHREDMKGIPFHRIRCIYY
Sequence of UniProt P42574 (P42574 whole entry, looked up): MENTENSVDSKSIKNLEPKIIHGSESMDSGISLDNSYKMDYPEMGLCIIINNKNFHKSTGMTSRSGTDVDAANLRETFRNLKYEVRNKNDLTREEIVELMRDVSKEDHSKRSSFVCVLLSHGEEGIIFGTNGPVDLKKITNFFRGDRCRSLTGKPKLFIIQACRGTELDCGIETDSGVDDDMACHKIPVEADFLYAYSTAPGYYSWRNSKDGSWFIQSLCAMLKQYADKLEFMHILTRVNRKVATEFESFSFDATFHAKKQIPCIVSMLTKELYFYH
Sequence of UniProt Q8N163 (Q8N163 whole entry, looked up): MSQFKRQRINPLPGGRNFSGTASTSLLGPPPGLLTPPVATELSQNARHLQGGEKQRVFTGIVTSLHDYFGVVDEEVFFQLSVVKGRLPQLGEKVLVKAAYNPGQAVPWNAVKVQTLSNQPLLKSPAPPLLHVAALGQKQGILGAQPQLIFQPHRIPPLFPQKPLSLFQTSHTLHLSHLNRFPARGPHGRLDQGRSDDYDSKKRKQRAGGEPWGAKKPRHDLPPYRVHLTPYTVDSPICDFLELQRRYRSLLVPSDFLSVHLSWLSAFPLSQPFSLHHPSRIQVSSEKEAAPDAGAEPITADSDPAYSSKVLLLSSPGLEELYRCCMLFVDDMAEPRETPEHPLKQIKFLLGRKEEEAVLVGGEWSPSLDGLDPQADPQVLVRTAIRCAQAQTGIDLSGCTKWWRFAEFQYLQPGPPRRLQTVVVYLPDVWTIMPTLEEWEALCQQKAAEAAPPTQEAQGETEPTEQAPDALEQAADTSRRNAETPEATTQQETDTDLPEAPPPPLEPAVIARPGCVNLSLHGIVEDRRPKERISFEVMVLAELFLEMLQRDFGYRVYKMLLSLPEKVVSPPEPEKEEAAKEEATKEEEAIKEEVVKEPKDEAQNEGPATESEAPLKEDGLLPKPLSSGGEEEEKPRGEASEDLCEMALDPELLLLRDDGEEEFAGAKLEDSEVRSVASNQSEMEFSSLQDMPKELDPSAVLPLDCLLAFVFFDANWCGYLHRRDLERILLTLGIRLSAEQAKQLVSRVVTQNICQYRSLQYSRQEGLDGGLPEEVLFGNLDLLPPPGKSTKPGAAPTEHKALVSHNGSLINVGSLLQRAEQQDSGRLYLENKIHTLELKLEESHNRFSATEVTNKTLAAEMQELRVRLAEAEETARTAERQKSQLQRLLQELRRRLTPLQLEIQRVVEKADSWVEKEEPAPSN
Sequence of UniProt P55060 (P55060 whole entry, looked up): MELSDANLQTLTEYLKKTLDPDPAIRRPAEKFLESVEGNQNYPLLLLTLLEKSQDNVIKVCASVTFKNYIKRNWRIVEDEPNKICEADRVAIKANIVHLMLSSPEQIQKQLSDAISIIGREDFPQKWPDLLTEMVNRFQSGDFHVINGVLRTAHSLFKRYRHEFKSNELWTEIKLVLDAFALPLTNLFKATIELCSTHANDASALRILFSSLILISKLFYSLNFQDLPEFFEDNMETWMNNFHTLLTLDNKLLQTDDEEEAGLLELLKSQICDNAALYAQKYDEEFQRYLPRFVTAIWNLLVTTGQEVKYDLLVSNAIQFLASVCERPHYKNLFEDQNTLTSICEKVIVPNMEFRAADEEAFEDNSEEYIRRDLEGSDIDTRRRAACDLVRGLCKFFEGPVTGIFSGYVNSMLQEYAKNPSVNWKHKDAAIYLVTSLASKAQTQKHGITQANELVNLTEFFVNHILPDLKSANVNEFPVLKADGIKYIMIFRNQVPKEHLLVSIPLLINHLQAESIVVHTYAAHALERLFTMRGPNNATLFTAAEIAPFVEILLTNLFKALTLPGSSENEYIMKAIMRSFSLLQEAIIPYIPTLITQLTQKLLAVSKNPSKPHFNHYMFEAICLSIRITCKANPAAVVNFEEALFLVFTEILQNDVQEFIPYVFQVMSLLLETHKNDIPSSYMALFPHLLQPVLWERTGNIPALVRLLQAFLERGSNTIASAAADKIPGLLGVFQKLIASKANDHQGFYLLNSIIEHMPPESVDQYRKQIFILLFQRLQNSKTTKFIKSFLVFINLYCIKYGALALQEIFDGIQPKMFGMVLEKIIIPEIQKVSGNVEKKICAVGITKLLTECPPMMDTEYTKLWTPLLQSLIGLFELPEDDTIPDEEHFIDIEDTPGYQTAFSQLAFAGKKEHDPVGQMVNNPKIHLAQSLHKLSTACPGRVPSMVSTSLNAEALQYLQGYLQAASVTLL
Sequence of UniProt Q01459 (Q01459 whole entry, looked up): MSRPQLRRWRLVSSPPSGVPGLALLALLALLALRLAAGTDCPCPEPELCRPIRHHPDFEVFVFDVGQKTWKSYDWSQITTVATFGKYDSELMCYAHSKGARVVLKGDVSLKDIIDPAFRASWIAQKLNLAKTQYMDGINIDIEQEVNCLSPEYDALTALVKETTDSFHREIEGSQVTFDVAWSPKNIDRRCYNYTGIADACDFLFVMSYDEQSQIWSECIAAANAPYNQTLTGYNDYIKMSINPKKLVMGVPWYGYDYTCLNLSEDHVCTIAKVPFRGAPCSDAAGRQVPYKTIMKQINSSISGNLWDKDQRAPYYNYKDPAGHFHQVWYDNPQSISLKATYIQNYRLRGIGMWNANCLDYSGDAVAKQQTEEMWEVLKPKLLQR

| Target | log2 fold change [1] | log2 fold change [2] | log2 fold change [3] | log2 fold change [4] | log2 fold change [5] |
| --- | --- | --- | --- | --- | --- |
| CDKN2AIP (UniProt Q9NXV6) | -0.036 | -0.044 | -0.008 | 0.021 | -0.014 |
| CD68 (UniProt P34810) | 0.021 | – | – | – | – |
| CBR1 (UniProt P16152) | -0.009 | 0.015 | 0.01 | -0.028 | -0.037 |
| CEMIP2 (UniProt Q9UHN6) | -0.03 | -0.017 | 0.08 | -0.04 | 0.081 |
| CCNB1 (UniProt P14635) | -0.004 | 0.036 | 0.015 | -0.007 | 0.026 |
| CDC26 (UniProt Q8NHZ8) | 0.05 | 0.027 | -0.346 | -0.038 | 0.022 |
| CSNK1A1 isoform 3 (UniProt P48729) | -0.061 | – | – | – | – |
| CPSF6 isoform 2 (UniProt Q16630) | 0.036 | -0.038 | 0.048 | 0.02 | -0.016 |
| C9orf64 (UniProt Q5T6V5) | -0.15 | 0.054 | 0.097 | 0.052 | -0.066 |
| CHEK1 (UniProt O14757) | 0.006 | 0.065 | 0.087 | 0.025 | 0.01 |
| CS (UniProt F8VU34) | -0.03 | – | – | – | – |
| CCZ1 (UniProt P86791) | 0.011 | 0.009 | 0.02 | 0.017 | -0.024 |
| CSTF2 (UniProt P33240) | 0.017 | 0.04 | 0.057 | -0.026 | 0.021 |
| COX20 isoform 2 (UniProt Q5RI15) | 0.071 | 0.05 | 0 | -0.022 | 0.042 |
| CAD (UniProt P27708) | -0.115 | 0.048 | -0.019 | -0.005 | -0.033 |
| COQ7 (UniProt Q99807) | -0.038 | 0.016 | 0.029 | 0.014 | 0.048 |
| CA1 (UniProt P00915) | -0.007 | 0.039 | 0.019 | 0.007 | 0.018 |
| CTBS (UniProt Q01459) | 0.082 | -0.002 | 0.014 | -0.019 | -0.006 |
| CBX1 (UniProt P83916) | 0.003 | 0.026 | 0.023 | -0.003 | 0.031 |
| CENPE (UniProt Q02224) | -0.005 | -0.139 | 0.049 | -0.001 | -0.362 |
| CHST11 (UniProt Q9NPF2) | 0.018 | -0.061 | 0.055 | 0.007 | -0.139 |
| COMMD2 (UniProt Q86X83) | -0.029 | 0.053 | 0 | -0.199 | 0.04 |
| CPT1A (UniProt P50416) | 0.095 | 0.011 | 0.125 | -0.022 | -0.118 |
| CLUH (UniProt O75153) | -0.05 | 0.027 | 0.086 | -0.016 | -0.052 |
| CNOT4 isoform 9 (UniProt O95628) | 0.009 | -0.09 | 0.147 | -0.067 | -0.055 |
| CHD3 isoform 3 (UniProt Q12873) | -0.104 | 0.038 | 0.069 | -0.038 | 0.087 |
| CASP7 isoform 3 (UniProt P55210) | 0.12 | – | – | – | – |
| CHCHD4 isoform 2 (UniProt Q8N4Q1) | 0.08 | 0.205 | -0.006 | -0.489 (active) | -0.113 |

| Target | log2 fold change [1] | log2 fold change [2] | log2 fold change [3] | log2 fold change [4] | log2 fold change [5] |
| --- | --- | --- | --- | --- | --- |
| CNDP2 (UniProt Q96KP4) | -0.006 | 0.039 | 0.023 | 0.009 | -0.041 |
| CD53 (UniProt P19397) | -0.05 | 0.142 | 0.106 | 0.083 | 0.014 |
| CASP10 isoform 4 (UniProt Q92851) | 0.064 | 0.189 | 0.114 | 0.002 | -0.145 |
| CELF2 isoform 3 (UniProt O95319) | -0.005 | 0.119 | 0.013 | 0.071 | -0.014 |
| CCM2 isoform 2 (UniProt Q9BSQ5) | 0.013 | 0.144 | 0.046 | -0.161 | -0.046 |
| CDK11B (UniProt P21127) | -0.05 | 0.015 | 0.137 | -0.01 | 0.059 |
| CHCHD1 (UniProt Q96BP2) | 0.07 | -0.056 | -0.031 | 0.168 | 0.021 |
| CDC42EP1 (UniProt Q00587) | -0.067 | 0.107 | 0.041 | 0.043 | -0.029 |
| CMTR1 (UniProt Q8N1G2) | -0.008 | 0.033 | 0.07 | -0.009 | -0.04 |
| CERT isoform 3 (UniProt Q9Y5P4) | 0.102 | 0.029 | 0.066 | 0.14 | -0.028 |
| CHP1 (UniProt Q99653) | 0.022 | 0.016 | -0.058 | -0.057 | -0.015 |
| CSE1L (UniProt P55060) | -0.024 | 0.063 | 0.033 | -0.028 | -0.009 |
| COX7B (UniProt P24311) | -0.003 | 0.001 | 0.063 | -0.018 | 0.018 |
| COX6B1 (UniProt P14854) | 0.007 | 0.141 | 0.003 | -0.153 | -0.054 |
| CCNT1 (UniProt O60563) | 0.108 | -0.022 | -0.036 | 0.085 | 0.072 |
| CASP3 (UniProt P42574) | 0.018 | 0.004 | -0.005 | -0.055 | 0.003 |
| CORO2A (UniProt Q92828) | -0.057 | -0.041 | 0.061 | 0.045 | 0.071 |
| CCAR2 isoform 2 (UniProt Q8N163) | -0.057 | -0.014 | 0.079 | -0.089 | 0.011 |
| CERS2 (UniProt Q96G23) | -0.033 | 0.035 | -0.012 | -0.036 | 0.048 |
| CD63 (UniProt P08962) | 0.041 | 0.02 | -0.008 | 0.009 | 0.035 |
| COX15 (UniProt Q7KZN9) | -0.027 | 0.071 | 0.036 | -0.013 | -0.02 |
| CCNDBP1 (UniProt O95273) | 0.023 | -0.118 | 0.182 | 0.007 | 0.047 |
| CASTOR2 (UniProt A6NHX0) | 0.056 | 0.078 | 0.039 | -0.065 | -0.016 |
| CS (UniProt O75390) | -0.043 | 0.089 | 0.053 | -0.015 | -0.016 |
| CLN3 (UniProt Q13286) | 0.005 | -0.032 | -0.315 | -0.119 | 0.087 |
| CDC42BPA isoform 6 (UniProt Q5VT25) | -0.101 | -0.039 | 0.083 | 0.031 | 0.069 |
| CLCN3 (UniProt P51790) | 0.01 | 0.025 | 0.064 | -0.107 | 0.056 |
